This note sets out measurements from PubChem BioAssay (Tox21).

Each structure is given as a SMILES string. Records with an inconclusive call do not appear. A call without a number means that no potency is given here. The source made the active and inactive calls. Calls come from the whole dose curve; as a rule, active = well fitted cell-killing curve with a large enough effect in the repeat runs; inconclusive = weak or mixed curves, or effect the other way; inactive = flat fitted curve, though single readings scatter.

A short description of the test: Nuclear factor erythroid 2-related factor 2/antioxidant responsive element (Nrf2/ARE) small molecule agonists: qHTS cell viability counter screen in human keratinocytes (AID 1919968). Note: nearly all actives have a fitted effect of over 55% in size. The method, boiled down:
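Parallel cytotoxicity read: KeratinoSens HaCaT cells, compound treatment 23 h, viability by CellTiter-Fluor fluorescence 1 h post-reagent.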
Potency is the fitted concentration of half-maximal effect.

Regarding `C[C@H](CCC(=O)O)[C@H]1CC[C@H]2[C@@H]3[C@H](O)C[C@@H]4C[C@H](O)CC[C@]4(C)[C@H]3CC[C@]12C`, the Potency entry is “inactive”. Regarding `C1=CC2C3C=CC(C3)C2C1` (centres undefined), the Potency entry was “inactive”. In the case of `CCOc1nc2cccc(C(=O)OC(C)OC(=O)OC3CCCCC3)c2n1Cc1ccc(-c2ccccc2-c2nn[nH]n2)cc1` (centres undefined), the Potency is 48.5 µM (active). Then `COc1cc(/C=C/c2ccccc2)oc(=O)c1`, with “inactive”.
